Test results reported in paper PMC12820563, “FoxP3 forms a head-to-head dimer in vivo and stabilizes its multimerization on adjacent microsatellites”.
Whole data set: some 16,000 sequences, median “rpm ratio (pull-down/input)” near 0.94, cut for the highest 2% near 1.7. This excerpt belongs to a sample that is enriched for the highest values.

Target: T1, MBP-FoxP1dN (Mus musculus, UniProt P58462 326-579)
T1 sequence: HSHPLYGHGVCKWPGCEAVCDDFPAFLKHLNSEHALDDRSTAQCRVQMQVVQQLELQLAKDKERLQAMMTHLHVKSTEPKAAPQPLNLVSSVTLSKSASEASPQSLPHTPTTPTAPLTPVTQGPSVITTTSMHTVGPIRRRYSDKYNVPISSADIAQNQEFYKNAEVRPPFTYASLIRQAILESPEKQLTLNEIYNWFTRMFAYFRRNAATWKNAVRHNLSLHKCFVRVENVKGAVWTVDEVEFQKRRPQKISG
Assay: PD-seq (MBP pull-down with sequencing); 20 mM Tris-HCl pH 7.5, 100 mM NaCl, 1.5 mM MgCl2, 0.4 uM protein, 0.1 uM dsDNA library, 30 min, room temperature, amylose pull-down; high values mean tight binding
Settings: protein: recombinant; tags: His6-MBP; chain copies: 2; dsDNA, one strand shown
Procedure, shortened: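 The N-terminus-lacking fragment of mouse FoxP3 or FoxP1 carried a His6-MBP tag and was expressed in E. coli. At 0.4 µM it was incubated with 0.1 µM Klenow-filled degenerate double-stranded DNA library for 30 min at room temperature in Tris pH 7.5 buffer with NaCl and MgCl2, and complexes were caught on amylose resin, washed three times, released with proteinase K, PCR-barcoded and Illumina-sequenced. Binding is reads-per-million enrichment of pull-down over input with replicates pooled.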

Sequence	binding signal
GATGATTGTTCTCCCAGCTGATGAATTAATATTTTCGAGTAAACAAATTTTCCTAATCTTTCTGTTCAAGCGCCATCTAC	1.78 RPM ratio (pull-down/input)
GATGATTGTTCTCCCAGCTGATGAATTGTCTATTTCGAGTAAACAAATTTTCCTAATCTTTCTGTTCAAGCGCCATCTAC	1.31 RPM ratio (pull-down/input)
GATGATTGTTCTCCCAGCTGATGAATTCTCTTCATCGAGTAAACAAATTTTCCTAATCTTTCTGTTCAAGCGCCATCTAC	0.886 RPM ratio (pull-down/input)
GATGATTGTTCTCCCAGCTGATGAATTGTTTAGATCGAGTAAACAAATTTTCCTAATCTTTCTGTTCAAGCGCCATCTAC	2.19 RPM ratio (pull-down/input)
GATGATTGTTCTCCCAGCTGATGAATTATTATTCTCGAGTAAACAAATTTTCCTAATCTTTCTGTTCAAGCGCCATCTAC	1.45 RPM ratio (pull-down/input)
GATGATTGTTCTCCCAGCTGATGAATTATAGACATCGAGTAAACAAATTTTCCTAATCTTTCTGTTCAAGCGCCATCTAC	1.21 RPM ratio (pull-down/input)
GATGATTGTTCTCCCAGCTGATGAATTCGCTTAATCGAGTAAACAAATTTTCCTAATCTTTCTGTTCAAGCGCCATCTAC	0.936 RPM ratio (pull-down/input)
GATGATTGTTCTCCCAGCTGATGAATTCTATTTATCGAGTAAACAAATTTTCCTAATCTTTCTGTTCAAGCGCCATCTAC	2.58 RPM ratio (pull-down/input)
GATGATTGTTCTCCCAGCTGATGAATTTGGTATGTCGAGTAAACAAATTTTCCTAATCTTTCTGTTCAAGCGCCATCTAC	0.971 RPM ratio (pull-down/input)
GATGATTGTTCTCCCAGCTGATGAATTATTTGATTCGAGTAAACAAATTTTCCTAATCTTTCTGTTCAAGCGCCATCTAC	1.05 RPM ratio (pull-down/input)
GATGATTGTTCTCCCAGCTGATGAATTCAAGCTCTCGAGTAAACAAATTTTCCTAATCTTTCTGTTCAAGCGCCATCTAC	0.854 RPM ratio (pull-down/input)
GATGATTGTTCTCCCAGCTGATGAATTAGTGTCGTCGAGTAAACAAATTTTCCTAATCTTTCTGTTCAAGCGCCATCTAC	0.949 RPM ratio (pull-down/input)
GATGATTGTTCTCCCAGCTGATGAATTCTGTTTATCGAGTAAACAAATTTTCCTAATCTTTCTGTTCAAGCGCCATCTAC	2.76 RPM ratio (pull-down/input)
GATGATTGTTCTCCCAGCTGATGAATTATGGCGATCGAGTAAACAAATTTTCCTAATCTTTCTGTTCAAGCGCCATCTAC	0.99 RPM ratio (pull-down/input)
GATGATTGTTCTCCCAGCTGATGAATTCCACAGTTCGAGTAAACAAATTTTCCTAATCTTTCTGTTCAAGCGCCATCTAC	0.831 RPM ratio (pull-down/input)
GATGATTGTTCTCCCAGCTGATGAATTATTTGCGTCGAGTAAACAAATTTTCCTAATCTTTCTGTTCAAGCGCCATCTAC	1.66 RPM ratio (pull-down/input)

Sequence	binding signal
GATGATTGTTCTCCCAGCTGATGAATTCTGAACATCGAGTAAACAAATTTTCCTAATCTTTCTGTTCAAGCGCCATCTAC	0.898 RPM ratio (pull-down/input)
GATGATTGTTCTCCCAGCTGATGAATTACAATAATCGAGTAAACAAATTTTCCTAATCTTTCTGTTCAAGCGCCATCTAC	1.83 RPM ratio (pull-down/input)
GATGATTGTTCTCCCAGCTGATGAATTGCACACATCGAGTAAACAAATTTTCCTAATCTTTCTGTTCAAGCGCCATCTAC	1.31 RPM ratio (pull-down/input)
GATGATTGTTCTCCCAGCTGATGAATTTCACTAGTCGAGTAAACAAATTTTCCTAATCTTTCTGTTCAAGCGCCATCTAC	0.76 RPM ratio (pull-down/input)
GATGATTGTTCTCCCAGCTGATGAATTGTTATGTTCGAGTAAACAAATTTTCCTAATCTTTCTGTTCAAGCGCCATCTAC	2.01 RPM ratio (pull-down/input)
GATGATTGTTCTCCCAGCTGATGAATTTGCTTCTTCGAGTAAACAAATTTTCCTAATCTTTCTGTTCAAGCGCCATCTAC	1.02 RPM ratio (pull-down/input)
GATGATTGTTCTCCCAGCTGATGAATTCATATTGTCGAGTAAACAAATTTTCCTAATCTTTCTGTTCAAGCGCCATCTAC	1.9 RPM ratio (pull-down/input)
GATGATTGTTCTCCCAGCTGATGAATTTGGGCCATCGAGTAAACAAATTTTCCTAATCTTTCTGTTCAAGCGCCATCTAC	0.878 RPM ratio (pull-down/input)
GATGATTGTTCTCCCAGCTGATGAATTGCAATCATCGAGTAAACAAATTTTCCTAATCTTTCTGTTCAAGCGCCATCTAC	1.48 RPM ratio (pull-down/input)
GATGATTGTTCTCCCAGCTGATGAATTTATATTCTCGAGTAAACAAATTTTCCTAATCTTTCTGTTCAAGCGCCATCTAC	1.04 RPM ratio (pull-down/input)
GATGATTGTTCTCCCAGCTGATGAATTTACAATATCGAGTAAACAAATTTTCCTAATCTTTCTGTTCAAGCGCCATCTAC	1.63 RPM ratio (pull-down/input)
GATGATTGTTCTCCCAGCTGATGAATTATTACTATCGAGTAAACAAATTTTCCTAATCTTTCTGTTCAAGCGCCATCTAC	1.21 RPM ratio (pull-down/input)
GATGATTGTTCTCCCAGCTGATGAATTGTTATTCTCGAGTAAACAAATTTTCCTAATCTTTCTGTTCAAGCGCCATCTAC	2.03 RPM ratio (pull-down/input)
GATGATTGTTCTCCCAGCTGATGAATTGTGTGTATCGAGTAAACAAATTTTCCTAATCTTTCTGTTCAAGCGCCATCTAC	1.92 RPM ratio (pull-down/input)
GATGATTGTTCTCCCAGCTGATGAATTCGAGTTTTCGAGTAAACAAATTTTCCTAATCTTTCTGTTCAAGCGCCATCTAC	1.08 RPM ratio (pull-down/input)
GATGATTGTTCTCCCAGCTGATGAATTTTGAGGGTCGAGTAAACAAATTTTCCTAATCTTTCTGTTCAAGCGCCATCTAC	0.774 RPM ratio (pull-down/input)
